Assay results taken from PubChem BioAssay (Tox21).
Values joined by “and” are separate entries in the source; they are usually repeats but may differ in a detail not shown here. Equal values may be shown once. Results filed as inconclusive are left out. Active and inactive are the calls of the source. Unless noted, the call rests on the fitted dose curve; in most records, active means well fitted curve in the direction sought with a large enough effect in the repeat runs; inconclusive means weak or mixed curves; inactive means no such curve, though single readings can be large; an effect the other way counts as inactive or inconclusive.

Columns and labels:
[1] = qHTS assay to identify small molecule agonists of the peroxisome proliferator-activated receptor delta (PPARd) signaling pathway - cell viability counter screen (AID 743211); further: nearly all actives have a fitted effect of over 55% in size
Procedure, shortened: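 Viability of GeneBLAzer PPARd UAS-bla HEK293H cells was assessed after 17 h compound incubation at 37C, using CellTiter-Glo reagent added after the reporter read and luminescence recorded 30 min later.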

[2] = molecular target: Peroxisome proliferator-activated receptor delta (Homo sapiens) (UniProt Q03181); experiment: qHTS assay to identify small molecule agonists of the peroxisome proliferator-activated receptor delta (PPARd) signaling pathway (AID 743212; calls by dose curve)
Procedure, shortened: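 A PPARd-bla HEK293H line with beta-lactamase under an Upstream Activator Sequence is treated with compounds at 37 C. Substrate loading for 2 h at room temperature precedes the fluorescence measurement.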

[3] = qHTS assay to identify small molecule antagonists of the peroxisome proliferator-activated receptor delta (PPARd) signaling pathway - cell viability counter screen (AID 743213); further: nearly all actives have a fitted effect of over 50% in size
Procedure, shortened: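 HEK293H PPARd UAS-bla cells, 5 h pre-incubation, compound + L165041 300 nM final, 17 h 37 C; B/G FRET substrate 2 h RT; then CellTiter-Glo 30 min RT, luminescence.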

[4] = molecular target: Peroxisome proliferator-activated receptor delta (Homo sapiens) (UniProt Q03181); experiment: qHTS assay to identify small molecule antagonists of the peroxisome proliferator-activated receptor delta (PPARd) signaling pathway (AID 743215; active means well fitted inhibition curve with a large enough effect in the signal ratio in the repeat runs, not every such curve was filed as active; the % refers to the signal ratio;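 further: cells stimulated with agonist L165041 at 300 nM final during compound exposure; series mostly up to about 62 µM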)
Procedure, shortened: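 Antagonist-mode beta-lactamase reporter screen: HEK293H cells with UAS-bla under PPARd control, stimulated by 300 nM L165041 (final) alongside test compound for 17 h at 37 C, then FRET fluorescence after 2 h substrate incubation.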

[5] = qHTS assay to identify small molecule agonists of the farnesoid-X-receptor (FXR) signaling pathway - cell viability counter screen (AID 743218); further: nearly all actives have a fitted effect of over 45% in size
Procedure, shortened: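 In GeneBLAzer FXR-UAS-bla HEK 293T cells, compounds act for 16 h at 37 C. Cell viability is then scored in the reporter wells by CellTiter-Glo, 30 min at RT, luminescence.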

[6] = qHTS assay to identify small molecule antagonists of the farnesoid-X-receptor (FXR) signaling pathway - cell viability counter screen (AID 743221; active means well fitted cell-killing curve with a large enough effect in the repeat runs, not every such curve was filed as active; further: nearly all actives have a fitted effect of over 50% in size)
Procedure, shortened: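 Quantitative HTS of the Tox21 10K library run in parallel with the beta-lactamase reporter read. HEK 293T cells carrying a UAS-driven bla reporter got compound and 50 uM CDCA (final) for 16 h; ATP-based luminescence followed.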

[7] = molecular target: Vitamin D3 receptor (Homo sapiens) (UniProt P11473); experiment: qHTS assay to identify small molecule agonists of the vitamin D receptor (VDR) signaling pathway (AID 743222; calls by dose curve)
Procedure, shortened: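 Agonist activity measured in VDR-bla reporter cells. Exposure 16 h, 37C, 5% CO2; detection by B/G FRET substrate, 2 h RT.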

[8] = molecular target: Vitamin D3 receptor (Homo sapiens) (UniProt P11473); experiment: qHTS assay to identify small molecule antagonists of the vitamin D receptor (VDR) signaling pathway (AID 743223; active means well fitted inhibition curve with a large enough effect in the signal ratio in the repeat runs, not every such curve was filed as active; the % refers to the signal ratio)
Procedure, shortened: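 Fluorescence from LiveBLAzer B/G FRET substrate, read after 2 h at room temperature, reflects beta-lactamase reporter activity in VDR-bla cells treated 16 h at 37C with compounds and agonist 1alpha,25-dihydroxyvitamin D3 (3 nM final).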

[9] = qHTS assay to identify small molecule agonists of the vitamin D receptor (VDR) signaling pathway - cell viability counter screen (AID 743224); further: series mostly up to about 63 µM; nearly all actives have a fitted effect of over 50% in size
Procedure, shortened: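 VDR-bla cell line, quantitative HTS format; 16 h compound incubation (37C, 5% CO2); ATP-based CellTiter-Glo luminescence measured in the reporter assay wells.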

[10] = qHTS assay to identify small molecule antagonists of the vitamin D receptor (VDR) signaling pathway - cell viability counter screen (AID 743225); further: nearly all actives have a fitted effect of over 50% in size
Procedure, shortened: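 Cells (VDR-UAS-bla HEK 293T) are plated, rested 4 h at 37C, dosed with compound and 3 nM final 1-alpha,25-dihydroxy vitamin D3, and incubated 16 h. Viability is taken from CellTiter-Glo luminescence in the reporter wells.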

[11] = qHTS assay to identify small molecule agonists of the NFkB signaling pathway (AID 1159509; active means well fitted curve in the direction sought with a large enough effect in the signal ratio in the repeat runs, not every such curve was filed as active; the % refers to the signal ratio; further: series mostly up to about 61 µM)
Procedure, shortened: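 ME-180 NFkB-bla, 2,000 cells/well, overnight plating; cpd pinned in DMSO, 5 h 37 C; B/G FRET substrate 1.5 h RT; ex 405, em 460/530 nm.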

[12] = qHTS assay to identify small molecule agonists of the NFkB signaling pathway - cell viability counter screen (AID 1159515; calls by dose curve; further: series mostly up to about 61 µM; nearly all actives have a fitted effect of over 55% in size)
Procedure, shortened: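 Viability in NFkB-bla ME-180 cells was measured by CellTiter-Glo luminescence, 30 min room temperature, in wells already treated 5 hr with compounds and read for reporter FRET.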

[13] = qHTS assay to identify small molecule agonists of the endoplasmic reticulum stress response signaling pathway (AID 1159516; active means well fitted activation curve with a large enough effect in the signal ratio in the repeat runs, not every such curve was filed as active; the % refers to the signal ratio)
Procedure, shortened: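 ER stress element reporter (bla) in HeLa. 1,500 cells/well, overnight attachment; 5 hr compound; 2 hr RT substrate; dual-emission fluorescence.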

[14] = qHTS assay to identify small molecule agonists of the endoplasmic reticulum stress response signaling pathway - cell viability counter screen (AID 1159517; calls by dose curve)
Procedure, shortened: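 CellTiter-Glo was added to wells already read for beta-lactamase FRET, and luminescence was recorded 30 min later. Cells: ESRE-bla HeLa, 1,500 per well, compound exposure 5 hr at 37 C.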

[15] = qHTS assay to identify small molecule antagonists of the retinoid-related orphan receptor gamma (ROR-gamma) signaling pathway - cell viability counter screen (AID 1159520); further: nearly all actives have a fitted effect of over 50% in size
Procedure, shortened: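 Tet-on ROR gamma CHO cells (1,000/well) were plated 4 hr, given compounds in DMSO for 2 hr at 37 C, then induced with 1 uM final doxycycline for 16 hr. Viability was read as ATP by CellTiter-Glo luminescence after 30 min.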

[16] = molecular target: Nuclear receptor ROR-gamma (Homo sapiens) (UniProt P51449); experiment: qHTS assay to identify small molecule antagonists of the retinoid-related orphan receptor gamma (ROR-gamma) signaling pathway (AID 1159521; further: nearly all actives have a fitted effect of over 50% in size; further: potency means the concentration at half of the fitted maximal effect)
Procedure, shortened: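 RORγ antagonism is scored from reduced reporter luminescence in Tet-on CHO cells. Induction used 1 uM final doxycycline hyclate for 16 h at 37 C, following a 2 h compound exposure.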

[17] = qHTS assay to identify small molecule agonists of the AP-1 signaling pathway - cell viability counter screen (AID 1159525; calls by dose curve; further: nearly all actives have a fitted effect of over 55% in size)
Procedure, shortened: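 ME-180 AP-1-bla, 2500 cells/well, Opti-MEM + 0.5% dialyzed FBS; overnight 37 °C; cpd 15-pt titration, 5 h 37 °C; CellTiter-Glo 30 min RT; luminescence read; normalised to TOAB and DMSO controls.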

[18] = qHTS assay to identify small molecule agonists of the AP-1 signaling pathway (AID 1159526; calls by dose curve; further: potency means the concentration at half of the fitted maximal effect)
[19] = molecular target: Bile acid receptor (Homo sapiens) (UniProt Q96RI1); experiment: qHTS assay to identify small molecule antagonists of the farnesoid-X-receptor (FXR) signaling pathway (AID 743217; active means well fitted inhibition curve with a large enough effect in the signal ratio in the repeat runs, not every such curve was filed as active; the % refers to the signal ratio)
Procedure, shortened: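 Beta-lactamase reporter under UAS control in HEK 293T cells; compound exposure 16 h at 37 °C in the presence of chenodeoxycholic acid (50 uM final); signal from B/G FRET substrate after 2 h at room temperature.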

[20] = molecular target: Bile acid receptor (Homo sapiens) (UniProt Q96RI1); experiment: qHTS assay to identify small molecule agonists of the farnesoid-X-receptor (FXR) signaling pathway (AID 743220; active means well fitted activation curve with a large enough effect in the signal ratio in the repeat runs, not every such curve was filed as active; the % refers to the signal ratio)
Procedure, shortened: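 Beta-lactamase reporter under UAS control in GeneBLAzer FXR HEK 293T cells (5000/well) measured with LiveBLAzer FRET substrate after 2 h at room temperature. Compound exposure lasted 16 h at 37C.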

Measured: Potency

Vitamin D3 receptor (Homo sapiens), sequence (P11473 whole entry, looked up): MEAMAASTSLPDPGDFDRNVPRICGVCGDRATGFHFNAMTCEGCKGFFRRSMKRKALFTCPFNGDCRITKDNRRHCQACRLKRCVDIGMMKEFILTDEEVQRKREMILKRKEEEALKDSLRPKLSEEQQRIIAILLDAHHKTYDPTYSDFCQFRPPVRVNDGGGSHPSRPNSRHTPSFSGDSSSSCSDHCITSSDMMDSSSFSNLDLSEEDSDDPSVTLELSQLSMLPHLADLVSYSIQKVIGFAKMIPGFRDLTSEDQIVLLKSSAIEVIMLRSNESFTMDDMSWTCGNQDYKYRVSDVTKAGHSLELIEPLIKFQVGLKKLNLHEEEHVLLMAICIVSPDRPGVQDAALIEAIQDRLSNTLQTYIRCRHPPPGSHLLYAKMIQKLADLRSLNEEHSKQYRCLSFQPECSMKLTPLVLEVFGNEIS
Bile acid receptor (Homo sapiens), sequence (Q96RI1 whole entry, looked up): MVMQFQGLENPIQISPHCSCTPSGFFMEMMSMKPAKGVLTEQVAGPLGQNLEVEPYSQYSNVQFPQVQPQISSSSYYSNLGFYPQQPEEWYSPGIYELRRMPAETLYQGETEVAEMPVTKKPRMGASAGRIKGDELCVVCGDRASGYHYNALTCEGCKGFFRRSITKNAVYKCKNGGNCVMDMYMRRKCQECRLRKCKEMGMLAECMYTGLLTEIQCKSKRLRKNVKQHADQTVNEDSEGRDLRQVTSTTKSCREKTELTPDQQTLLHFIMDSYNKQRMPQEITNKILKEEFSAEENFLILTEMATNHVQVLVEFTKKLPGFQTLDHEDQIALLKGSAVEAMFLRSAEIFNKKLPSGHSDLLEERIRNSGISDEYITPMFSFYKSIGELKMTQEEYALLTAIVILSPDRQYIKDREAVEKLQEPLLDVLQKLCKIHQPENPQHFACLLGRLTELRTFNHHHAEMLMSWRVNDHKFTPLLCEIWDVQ
Peroxisome proliferator-activated receptor delta (Homo sapiens), sequence (Q03181 whole entry, looked up): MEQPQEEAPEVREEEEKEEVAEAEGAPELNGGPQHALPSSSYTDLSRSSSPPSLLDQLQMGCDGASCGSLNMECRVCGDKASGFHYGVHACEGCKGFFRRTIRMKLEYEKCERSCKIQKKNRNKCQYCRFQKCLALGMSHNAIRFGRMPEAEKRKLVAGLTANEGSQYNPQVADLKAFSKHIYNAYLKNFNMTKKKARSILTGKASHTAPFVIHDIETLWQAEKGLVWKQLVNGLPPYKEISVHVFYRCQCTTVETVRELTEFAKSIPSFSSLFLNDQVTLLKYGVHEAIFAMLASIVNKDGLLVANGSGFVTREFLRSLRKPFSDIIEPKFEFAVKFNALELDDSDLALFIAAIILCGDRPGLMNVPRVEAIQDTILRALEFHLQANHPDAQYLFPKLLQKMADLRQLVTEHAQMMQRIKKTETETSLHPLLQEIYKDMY

O=C(O)/C=C/C(=O)O
inactive: [1] | [2] | [3] | [4] | [5] | [6] | [7] | [8] | [9] | [10] | [11] | [12] | [13] | [14] | [15] | [16] | [17] | [18]

O=C1c2ccccc2CCc2ccccc21
active: [18] 35.4 µM and 23.9 µM
inactive: [1] | [2] | [3] | [4] | [19] | [5] | [20] | [6] | [9] | [10] | [11] | [12] | [13] | [14] | [15] | [16] | [17]

CC(CCl)OP(=O)(OC(C)CCl)OC(C)CCl (configuration not stated)
inactive: [1] | [2] | [3] | [4] | [19] | [5] | [20] | [6] | [7] | [8] | [9] | [10] | [11] | [12] | [13] | [14] | [15] | [16] | [17] | [18]

C[C@]12CC[C@@H]3c4ccc(O)cc4CC[C@H]3[C@@H]1C[C@@H](O)[C@@H]2O
inactive: [1] | [2] | [3] | [4] | [5] | [6] | [7] | [8] | [9] | [10] | [11] | [12] | [13] | [14] | [15] | [16] | [17] | [18]

OCc1cccc(Oc2ccccc2)c1
inactive: [1] | [2] | [3] | [4] | [19] | [5] | [20] | [6] | [7] | [8] | [9] | [10] | [11] | [12] | [13] | [14] | [15] | [16] | [17] | [18]

N#Cc1ccccc1
inactive: [1] | [2] | [3] | [4] | [19] | [5] | [20] | [6] | [7] | [8] | [9] | [10] | [11] | [12] | [13] | [14] | [15] | [16] | [17] | [18]

Nc1nc(N)nc(-c2ccccc2)n1
inactive: [1] | [2] | [3] | [4] | [5] | [6] | [9] | [10] | [11] | [12] | [13] | [14] | [15] | [16] | [17] | [18]

CC(C)OC(=O)COc1ccc(Cl)cc1Cl
inactive: [1] | [2] | [4] | [19] | [5] | [20] | [6] | [9] | [10] | [11] | [12] | [13] | [14] | [15] | [16] | [17] | [18]

CN(C)c1ccc(O)c2c1C[C@H]1C[C@H]3[C@H](N(C)C)C(=O)C(C(N)=O)=C(O)[C@@]3(O)C(=O)C1=C2O
inactive: [1] | [2] | [3] | [4] | [5] | [6] | [7] | [8] | [9] | [10] | [11] | [12] | [13] | [14] | [15] | [17] | [18]
active: [16] 21.7 µM and 26.6 µM

CCOCC(=O)O
inactive: [1] | [2] | [4] | [5] | [6] | [7] | [8] | [9] | [10] | [11] | [12] | [13] | [14] | [15] | [16] | [17] | [18]

C=Cc1ccc(C)cc1
inactive: [1] | [2] | [3] | [4] | [5] | [6] | [7] | [8] | [9] | [10] | [11] | [12] | [13] | [14] | [15] | [16] | [17] | [18]

CC(C)CC(C)O (configuration not stated)
inactive: [1] | [2] | [4] | [19] | [5] | [20] | [6] | [7] | [8] | [9] | [10] | [11] | [12] | [13] | [14] | [15] | [16] | [17] | [18]

O=C(O)c1ccccc1C(=O)O
inactive: [1] | [2] | [3] | [4] | [5] | [6] | [9] | [10] | [11] | [12] | [13] | [14] | [15] | [16] | [17] | [18]

CCCCOC(=O)c1ccc(N)cc1
inactive: [1] | [2] | [3] | [4] | [5] | [6] | [7] | [8] | [9] | [10] | [11] | [12] | [13] | [14] | [15] | [16] | [17] | [18]

COc1cc(OC)c(C(=O)CCCN2CCCC2)c(OC)c1
inactive: [1] | [2] | [3] | [4] | [5] | [6] | [7] | [8] | [9] | [10] | [11] | [12] | [13] | [14] | [15] | [16] | [17] | [18]

NC(=S)NNC(N)=S
inactive: [1] | [2] | [4] | [19] | [20] | [6] | [9] | [10] | [11] | [12] | [13] | [14] | [15] | [16] | [17] | [18]
